Screening results: PubChem, ICCB-Longwood Screening Facility, Harvard Medical School
Mtb MbtI inh = MbtI salicylate synthase inhibitors, primary screen, biochemical, fluorescence intensity; AID 493033, 2011; 100,000 tested, 0.89% active; inhibition, % (no concentration beside the values); P9WFX0; purified MbtI enzyme, fluorescence intensity read-out; in the data active = inhibition mostly above about 56%, no sharp cut-off; inactive = mostly below about 77%
AID504770 = growth inhibition of E. coli YBA685, primary screen, V. cholerae RctB inhibitors | AID 504770, 2011 | z-score (concentration not given with the values) | 130,000 tested, 0.27% active | E. coli YBA685 rctB-dependent plasmid, OD600 growth, 3 h; hits give low values; in the data active = z-score below about -2, passing the limit was not always enough
PV pol inh = poliovirus RdRp elongation inhibitors, primary screen, biochemical, fluorescence polarization, total intensity | Genome polyprotein (Poliovirus type 1 (strain Mahoney)), P03300 | poliovirus polymerase elongation; hits give low values | % elongation, % (compound at 16.7 µg/mL) | 150,000 tested, 0.66% active | AID 588519, 2011; in the data active = % elongation below about 90%
Target sequence (P03300 1749-2209 limits assumed): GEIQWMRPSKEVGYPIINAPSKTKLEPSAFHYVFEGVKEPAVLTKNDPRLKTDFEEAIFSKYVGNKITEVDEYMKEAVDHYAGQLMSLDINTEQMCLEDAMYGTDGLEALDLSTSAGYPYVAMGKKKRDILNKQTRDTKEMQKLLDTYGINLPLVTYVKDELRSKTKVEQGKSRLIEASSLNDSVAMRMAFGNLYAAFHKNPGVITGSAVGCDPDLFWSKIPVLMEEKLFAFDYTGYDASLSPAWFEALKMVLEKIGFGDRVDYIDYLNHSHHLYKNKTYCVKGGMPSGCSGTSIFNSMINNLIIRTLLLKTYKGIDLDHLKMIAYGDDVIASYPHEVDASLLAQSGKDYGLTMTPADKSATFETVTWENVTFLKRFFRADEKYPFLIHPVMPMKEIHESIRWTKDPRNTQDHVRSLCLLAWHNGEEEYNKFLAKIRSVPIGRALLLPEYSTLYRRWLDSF
MenB inh = M. tuberculosis MenB inhibitors, primary screen, biochemical, absorbance | inhibition, % (concentration not given with the values) | MenB enzyme assay, absorbance read-out | 1,4-dihydroxy-2-naphthoyl-CoA synthase (Mycobacterium tuberculosis (strain ATCC 25618 / … | AID 540299, 2011 | 100,000 tested, 0.43% active; in the data active = inhibition above about 21%, passing the limit was not always enough
An asterisk follows results filed as active; i = inactive; nt = not tested or not shown; ! = not active in a repeat. In the library only some 1.4% were active in any assay of this set; here they are far more common.

SMILES	Mtb MbtI inh	AID504770	PV pol inh	MenB inh
CCC(C)NC(=S)Nc1ccccc1 (configuration not stated)	-6	1.4	98	30*
Clc1ccc(Cl)c(-c2nn3c(Cn4nnc5ccccc54)nnc3s2)c1	93*	1.4	102	-96
Cc1nc(C(=O)NC2(O)C(=O)c3ccccc3C2=O)cs1	nt	-0.6	nt	nt
CCOC(=O)c1c(NC(=O)c2noc3c2CC(C(C)(C)C)CC3)sc2c1CCCC2 (configuration not stated)	nt	nt	76*	nt
Cc1ccc(Cl)cc1N1CCN(C(CC(=O)O)C(=O)c2ccc(F)cc2)CC1 (configuration not stated)	7	-0.05	70*	31*
O=C(CCn1c(=O)oc2cc(Cl)ccc21)n1c(=O)oc2cc(Cl)ccc21	nt	-2.4	97	-11
CCOCCCNc1ncnc2sccc12	-11	2.4	83*	-14
S=c1ccc2nnc(-c3ccccc3)n2[nH]1	93	-0.35	101	-8
O=C(O)/C=C/c1ccco1	25	0.5	101	-11
CCSc1nc2ccccc2[nH]1	nt	0.25	nt	nt
O=S1(=O)C=C(SCCN2CCOCC2)c2ccccc21	-2	-3.4*	102	-7
COc1ccc(CC(=O)NCc2ccc3[nH]c4c(c3c2)CCCC4)cc1	-5	0.2	100	-14
CCC(C(=O)N1CCCC1)n1nc(C)c2sc3ccccc3c2c1=O (configuration not stated)	8	-1.5	102	7
CCN(CC)S(=O)(=O)c1ccc(Cl)c(C(=O)Oc2ccc(C)c(C)c2)c1	4	0.2	45*	-36
Cc1ccc(CCC(=O)NC2CCc3ccccc3C2)o1 (configuration not stated)	4	0.35	102	16
CC1CN(Cn2c(=S)oc3ccccc32)CC(C)O1 (configuration not stated)	60	-0.9	90*	-28
COc1cccc(C(=O)CS)c1	87*	2.3	101	-10
CCOc1ccc(/C=C(\C#N)C(=O)Nc2sc3c(c2C(=O)OC)C(C(=O)OC)CC3)cc1OC (configuration not stated)	nt	nt	73*	nt
CCOCCCNC1CC(C)CC(C)(C)C1 (configuration not stated)	-17	-2.2*	101	-14
COc1ccc(SS(=O)(=O)c2ccc(OC)c(NC(C)=O)c2)cc1NC(C)=O	91*	-0.5	102	-17
O=C1C2CN3CN(C2)CC1(c1ccccc1)C3	4	0.25	99	34*
CCCN(Cc1cc2cccc(C)c2[nH]c1=O)C(=O)c1cc(OC)c(OC)c(OC)c1	12	-0.45	105	-46
Cc1cc(Br)cc(C)c1OCCCN(C)C	-4	0.5	88*	-1
Oc1ccccc1-c1nc(/C=C/c2ccccc2Cl)no1	nt	nt	41*	nt
O=C1c2c(O)ccc(O)c2C(=O)c2c(NCCNCCO)ccc(NCCNCCO)c21	-7	1.4	-53*	0
SMILES	Mtb MbtI inh	AID504770	PV pol inh	MenB inh
CCN(CC)CCOC(=O)c1ccc(NC(=O)c2cc3cccc(OC)c3oc2=O)cc1	nt	nt	90*	nt
CC(C)N(Cc1ccccc1)C(=S)NC(=O)C1CC1	-13	-0.25	109	-10
CCOC(=O)c1cc(-c2cc3ccccc3o2)nn1CCC#N	-28	1	112	-17
S=c1nc(CCCCc2nc(=S)[nH][nH]2)[nH][nH]1	72*	-0.45	75*	8
Nc1cc(C(F)(F)F)ccc1-n1cnc2ccccc21	90*	1.1	102	nt
Cc1nc2nc(C(F)(F)F)[nH]c2cc1Br	70*	0.4	104	-32
O=C(Nc1ccccc1)C(=S)NCc1ccco1	3	0.8	102	-21
CC(=C/C(=O)O)/C=C/c1ccccc1	30	0.85	102	-23
COc1ccc(S(=O)(=O)N2CCC(NC(=O)NC3CCCC3)CC2)cc1	42	-0.85	102	-14
Cc1cc2c(NC(=O)COCC(=O)O)cccc2nn1	2	0.1	65*	8
CC(C)Cn1c(=S)[nH]c2ccccc21	17	0.7	99	0
Cc1ccc(S(=O)(=O)N2CCCCC2C(=O)NCCOc2ccccc2)cc1 (configuration not stated)	2	0.55	106	-13
N#Cc1c(-n2cccc2/C=N/NC(N)=S)sc2c1CCCC2	80	-0.45	100	-66
NCCS	51*	-0.05	102	0
O=c1sn(-c2ccccc2C(F)(F)F)c(=O)n1CC1CC1	99*	-1.2	100	3
N#Cc1ccc(COC(=O)C2CCCCN2S(=O)(=O)c2cccc3nsnc23)cc1 (configuration not stated)	-2	-0.9	42*	-3
CN(C)C(=O)CSCc1c(Cl)cccc1Cl	4	0.4	34*	-9
O=C1C(Sc2ncn[nH]2)=C/C(=N/S(=O)(=O)c2cccs2)c2ccccc21	90	0.45	87*	-30
S=c1[nH]nc2ccccn12	92*!	-0.95	100	3
CCC(=O)Nc1nc(-c2ccc(C)cc2C)cs1	nt	2	nt	nt
S=c1[nH]c2ccccc2n1CCOc1ccccc1	95*	0.2	99	-72
CC1CN(Cn2nc(C(=O)O)c3ccccc32)CC(C)O1 (configuration not stated)	-5	-0.75	100	-22
CCCN(c1ccc(F)cc1)c1nc(-c2ccc(OC)cc2)no1	-1	-0.35	101	12
NCC1CC2C=CC1C2 (configuration not stated)	-3	-0.2	101	-14
Cc1ccc(OC(=O)c2cccnc2)cc1	2	1.7	102	52*
SMILES	Mtb MbtI inh	AID504770	PV pol inh	MenB inh
CC1=NC(=O)/C(=C\c2ccc(O)cc2)N(C)N1c1ccccc1	nt	-0.45	103	6
S=C(S)N1CCCCC1	nt	-5.2*	nt	nt
S=c1nc(-c2ccccc2)[nH]n1CN1CCc2ccccc2C1	96*	1.9	99	-13
Cc1ccc(-c2cc(C(=O)N(C)C3CCCCC3)no2)cc1	nt	0	100	-3
O=C(Sc1nnnn1-c1ccccc1)c1cccc(Cl)c1	nt	0.2	nt	nt
N#Cc1ccc(OC(C(F)(F)F)C(F)(F)F)cc1C#N	1	-0.45	100	-23
COc1ccccc1OCCNS(=O)(=O)c1ccccc1C(F)(F)F	-2	0.4	105	0
O=C1NC(=O)C(C(c2ccccc2)c2ccccc2)C(=O)N1	1	1.1	99	32*
O=C1CSCC(=O)N1c1cccnc1	-12	-1	84*	3
Cc1ccc(Nc2nnns2)cc1C	60*	-0.95	94	-18
O=C1CSC(=O)N1CC(O)COc1cccc2ccccc12 (configuration not stated)	47	-0.45	103	-12
COC(=O)c1sc(=S)n(-c2cccc(OC)c2)c1N	96*	-0.8	97	-15
O=S(=O)(Cc1ccccc1)c1nnnn1-c1ccccc1	-6	0.5	nt	nt
O=C(CCCSc1cccc[n+]1[O-])c1ccc(F)cc1	99*	0.15	103	-14
